Data: PubChem BioAssay (NCI)
About 83,000 compounds went through this panel and 20% of them were active in at least one assay; those are over-represented in the sample as a whole.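 Assay: single dose, 48 h. Readout: percent growth (0 = no net growth; negative = cell death). Active: <10.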 Calls of active or inactive are those of the source.

System: IGROV1 ovarian
Assay: NCI-60 one-dose screen, 48 h (100 = growth as untreated, 0 = no growth, -100 = all killed)
Conditions: 10 µM unless noted
Protocol: Growth inhibition of the IGROV1 human tumor cell line is measured as a screen for anti-cancer activity. Cells are grown in 96 well plates and exposed to the test compound for 48 hours. Compounds are tested at a single concentration, which is 10^-5 M for most compounds. The reported endpoint is percent growth (GI% or GIPRCNT), where numbers from 0 - 100% represent growth inhibition, and numbers from -100% - 0 represent cell death. For example, a value of 40 represents 60% growth inhibition. A value of 0 means no net growth occurred over the course of the experiment. A value of -40 indicates 40% of cells at the beginning of the experiment died by the end of the experiment. A value of -100 means all cells are dead at the end of the experiment.
NCI-60 Human Tumor Cell Lines Screen was performed using the standard one-dose NCI protocol, which is described in more detail at https://dtp.cancer.gov/discovery_development/nci-60/default.htm.
Compounds with GIPRCNT values below 10 were considered active. Activity score was based on GIPRCNT using the following formula: […]
Score is 0 for GIPRCNT values of 100 or above, 50 for GIPRCNT values of 0, and 100 for GIPRCNT values of -100.

Compound	growth
Cc1c(-c2ccc(C3CCCCC3)cc2)nc2ccc(F)cc2c1C(=O)O	29.7% (inactive)
O=C(O)Cc1ccccn1	105% (inactive)
CC(=O)OCC1CCC(COC(C)=O)CC1 (stereo not given)	105% (inactive)
CCN(CC)c1ccc2nc3ccc(N=Nc4ccc(N(C)C)cc4)cc3[n+](-c3ccccc3)c2c1	14.5% (inactive)
COc1ccc(C)cc1NC(=O)SC(C)C	102% [100 µM] (inactive)
ClCC(Cl)C1CCC(Cl)C(Cl)C1 (stereo not given)	117% (inactive)
CCOC(=O)CO	105% (inactive)
Nc1ncnc(Nc2ccc(C(F)(F)F)cc2)n1	100% (inactive)
Oc1ccc(CCC2CCNc3ccccc32)cc1 (stereo not given)	91.1% (inactive)
O=C(NCc1ccccc1)c1cccc([N+](=O)[O-])c1	101% (inactive)
Oc1cc2ccccc2c(-c2c(O)c(O)cc3ccccc23)c1O	-47.5% (active)
Cc1onc(-c2c(F)cccc2Cl)c1-c1ncc(-c2ccc(Br)cc2)o1	36.8% (inactive)
O=C(CCl)Nc1ccccc1SCc1cc(Cl)cc2c1OCOC2	-43% (active)
Cn1c(=O)c2[nH]c(CC(=O)O)nc2n(C)c1=O	103% (inactive)
COC1OC(CO)C(OC)C(O)C1O (stereo not given)	102% (inactive)
CCOC(=O)C(CCC#N)(CCC#N)C(=O)OCC	126% (inactive)
CCOc1ccc(NC(=S)N2CCC(CCCC3CCN(C(=S)Nc4ccc(OCC)cc4)CC3)CC2)cc1	94.5% (inactive)
O=C(Nc1ccccc1)c1ccco1	105% (inactive)
COc1cccc(N=CNc2cccc(OC)c2)c1	96.7% (inactive)
COc1ccc(C(=O)/C(=N/Nc2ccccc2)c2ccc(OC)cc2)cc1	91.5% (inactive)

Compound	growth
Nc1cc(N)ncn1	101% (inactive)
Nc1nnc2cc(F)ccc2n1	102% (inactive)
BrCc1cccc(C[P+](c2ccccc2)(c2ccccc2)c2ccccc2)c1	38.8% (inactive)
Cc1nc(C)c(C(=O)O)cc1C(=O)O	124% (inactive)
C=CCC(OC(C)=O)c1ccc(OC)c(OC)c1 (stereo not given)	96.6% (inactive)
CCN(CC)CCCC(C)NC(=S)N/N=C(\C)c1ccccn1 (stereo not given)	32.3% (inactive)
Cc1ccc2nc(N)nnc2c1	109% (inactive)
CC(C)C(C)(C)C(=O)C(C)(C)C(C)(C)C	105% (inactive)
CC(=O)O[C@H]1CC[C@]2(C)C3=C(C(=O)C[C@H]2C1(C)C)[C@]1(C)CC[C@H]([C@H](C)CCC(=O)O)[C@@]1(C)CC3=O	103% (inactive)
CCOC(=O)C(COS(C)(=O)=O)(COS(C)(=O)=O)C(=O)OCC	104% (inactive)
O=S(Cc1ccccc1)/C(=C/NC(=S)Nc1ccccc1)c1ccccc1 (stereo not given)	97.6% (inactive)
COc1cccc(C(=O)NNC(=O)c2cccc3ccccc23)c1	131% (inactive)
CC(=O)NNC(=S)N/C=C/c1c(C)ccc([N+](=O)[O-])c1[N+](=O)[O-]	109% (inactive)
CCCCN(C(=O)CC)c1ccccc1	102% (inactive)
Cc1cc(Cl)cc(Cc2cc(Cl)cc(C)c2O)c1O	33.1% (inactive)
Cc1onc(-c2ccccc2Cl)c1C(=O)Cl	117% (inactive)
O=C(OC1CCCC1)c1ccccc1Cl	106% (inactive)
C=CCOc1ccc(Cl)cc1Cl	116% (inactive)
C[C@H](CCC[C@H](C)OS(=O)(=O)c1ccccc1)OS(=O)(=O)c1ccccc1	73% (inactive)
Cc1c(Cl)cccc1N=C=S	108% (inactive)
